Records with an inconclusive call do not appear. A number with no mark means an inactive call. Active and inactive are the calls of the source. Calls come from the whole dose curve; as a rule, active = well fitted inhibition curve with a large enough effect; inconclusive = small, poorly fitted or top-dose-only effect; inactive = no such curve, though single readings can be large or run the other way.
Biological target: Endonuclease 4 (Escherichia coli (strain K12)) (UniProt P0A6C1)
Experiment: Counterscreen for APE1 Inhibitors: qHTS Validation Assay for Inhibitors of Endonuclease IV (AID 1708)
Details: E. coli endonuclease IV, DNA cleavage fluorescence; series mostly up to 57.1 µM; activity change, negative = inhibition: at the top concentration
Excerpt: Assay Provider: David M. Wilson, III, National Institute on Aging, NIH
Screening Center PI: Austin, C.P.
Screening Center: NIH Chemical Genomics Center [NCGC]
Escherichia coli endonuclease IV (Endo IV) is the key member of the AP endonuclease superfamily that catalyzes the cleavage of damaged DNA backbone immediately 5' of an AP site. E. coli EndoIV has the same functional activities as human APE1 but has no sequence or structural homology to the human protein. Herein, we utilize E. coli EndoIV to counter screen compound libraries as part of a high-throughput campaign for APE1 inhibitor identification. A concentration-response screen of the LOPAC1280 collection was performed under experimental conditions identical to those used in the APE1 screen.
Inhibition of APE1 activity was screened by utilizing double-stranded short substrate containing tetrahydrofuran (THF) abasic site labeled with rhodamine-type fluorophore (TAMRA) at the 5'-end and with non-fluorescent Black Hole Quencher-2 (BHQ-2) at the opposing 3'-end. An increase in the fluorescence intensity due to incision of the abasic site by APE1 was used to measure the enzyme activity.
Buffer: 50 mM Tris-HCl (pH 7.5) containing 50mM NaCl, 2 mM MgCl2, 1 mM DTT and 0.01% Tween-20.
Buffer in columns 3 and 4 as negative control (no enzyme).
Substrate: 50 nM final concentration of TAMRA/BHQ-2 substrate dispensed throughout the plate.
Enzyme: 2 nM E. coli EndoIV final concentration in columns 1, 2, 5-48. Column 1 is neutral (100% activity).
Control: Pintool transfer of control inhibitor NSC-13755 to column 2 of all assay plates. Two-fold, 16 pt dilution in duplicate to produce final concentrations in the 5.75 uM - 0.175 nM range.
Three uL of enzyme were dispensed to 1536-well Greiner black solid bottom plates. Compounds (23 nL) were transferred via Kalypsys pintool. The plates were incubated for 15 min at room temperature, and then 1 uL of substrate solution was added to start the reaction. The plates were immediately transferred into ViewLux High-throughput CCD imager (Perkin-Elmer) in order to measure the reaction progress in kinetic mode (three reads every 60 seconds) using 525 nm excitation and 598 nm emission fluorescence protocol. The fluorescence intensity difference between the third and the first time points was used to compute reaction progress.
% is set by controls: 0 for no effect and ±100 for the full control effect; potency is the fitted concentration of half-maximal effect.

SMILES	activity change, negative = inhibition [%]	Potency
CC(=O)Oc1cc(C(C)C)c(OCCN(C)C)cc1C	-11.5	
CNCCCN1c2ccccc2CCc2ccccc21	-10	
C[N+](C)(C)CCOC(N)=O	-4.98	
NC(N)=NC(=O)Cc1c(Cl)cccc1Cl	-10.2	
CCCCNc1c(C(=O)OCC)c(C)nc2c1cnn2CC	13.3	
CN(C)CCCN1c2ccccc2Sc2ccccc21	-3.37	
CC(C)(C)NCC(O)c1cc(O)cc(O)c1 (stereo not given)	-8.51	
Cc1ccc(Cl)c(Nc2ccccc2C(=O)O)c1Cl	-8.51	
COCCCC/C(=N\OCCN)c1ccc(C(F)(F)F)cc1	-6.27	
CCCCNC(=O)NS(=O)(=O)c1ccc(C)cc1	-8.67	
CCN1CCC[C@H]1CNC(=O)c1c(O)c(Cl)cc(Cl)c1OC	-1.04	
CC(=O)OC(C)C[N+](C)(C)C (stereo not given)	-6.43	
C[N+](C)(C)CCCCCCCCCC[N+](C)(C)C	-4.26	
COc1ccc(CCN(C)CCCC(C#N)(c2cc(OC)c(OC)c(OC)c2)C(C)C)cc1OC (stereo not given)	-14.1	
COC(=O)[C@@H](N)Cc1ccc(O)c(O)c1	25.8	
Cc1ccc(/C(=C\CN2CCCC2)c2ccccn2)cc1	-6.83	
CCn1ccnc1CC1COc2ccccc2O1 (stereo not given)	-3.78	
CCc1c(C)[nH]c2c1C(=O)C(CN1CCOCC1)CC2 (stereo not given)	-6.18	
CN(C)CC[C@@H](c1ccc(Br)cc1)c1ccccn1	0.482	
CC(N=C(NC#N)Nc1ccncc1)C(C)(C)C (stereo not given)	-7.15	

SMILES	activity change, negative = inhibition [%]	Potency
O=C(O)CCCCCCCC(=O)O	-4.18	
Cc1ccc(=O)n(-c2ccccc2)c1	-3.05	
CC(C)COCC(CN(Cc1ccccc1)c1ccccc1)N1CCCC1 (stereo not given)	127	
CC(=O)Nc1nnc(S(N)(=O)=O)s1	-7.95	
CN(C)C(=O)Oc1cccc([N+](C)(C)C)c1	-8.51	
COCCc1ccc(OCC(O)CNC(C)C)cc1 (stereo not given)	-8.59	
CN(C)CCCN1c2ccccc2Sc2ccc(C(F)(F)F)cc21	-10.8	
Nc1ncn([C@@H]2O[C@H](CO)[C@@H](O)[C@H]2O)c(=O)n1	-3.78	
CCc1cccc(N(C)C(N)=Nc2cccc3ccccc23)c1	-2.65	
Cc1nc2ccccn2c(=O)c1CCN1CCC(C(=O)c2ccc(F)cc2)CC1	-10	
C[C@]12CCC(=O)C=C1CC[C@@H]1[C@@H]2CC[C@@]2(C)[C@H]1CC[C@]2(O)C(=O)CO	28.4	
CC(=O)OCC1=C(C(=O)O)N2C(=O)[C@@H](NC(=O)Cc3cccs3)[C@H]2SC1	-5.06	
CC(=O)[C@]1(O)Cc2c(O)c3c(c(O)c2[C@@H](O[C@H]2C[C@H](N)[C@H](O)[C@H](C)O2)C1)C(=O)c1ccccc1C3=O		25.1 µM (active)
C=CCc1ccccc1OCC(O)CNC(C)C (stereo not given)	-1.29	
CCn1nc(C(=O)O)c(=O)c2cc3c(cc21)OCO3	-4.18	
CC(C)[N+](C)(CCOC(=O)C1c2ccccc2Oc2ccccc21)C(C)C	-1.69	
C[C@]12CCC(=O)C=C1CC[C@@H]1[C@@H]2C(=O)C[C@@]2(C)[C@H]1CC[C@]2(O)C(=O)CO	22.2	
NC/C=C/C(=O)O	-6.27	
COc1cc2c(cc1OC)-c1cc(=Nc3c(C)cc(C)cc3C)n(C)c(=O)n1CC2	-8.03	
CCCCCN(CCCCC)C(=O)C(CCC(=O)O)NC(=O)c1ccc(Cl)c(Cl)c1 (stereo not given)	-2.81	

— PubChem BioAssay (NCATS)
